Measurements: article PMC12280212

How the values were obtained:
[1] = target: Actin, cytoplasmic 1 (UniProt P60709); experiment: cross-linking mass spectrometry
[2] = target: Histone H2B type 1-N (UniProt Q99877); experiment: cross-linking mass spectrometry
[3] = target: Alpha-enolase (UniProt P06733); experiment: cross-linking mass spectrometry
[4] = target: Heat shock cognate 71 kDa protein (UniProt P11142); experiment: cross-linking mass spectrometry
[5] = target: Heterogeneous nuclear ribonucleoprotein U (UniProt Q00839); experiment: cross-linking mass spectrometry
Chain of Heterogeneous nuclear ribonucleoprotein U (Q00839 whole entry): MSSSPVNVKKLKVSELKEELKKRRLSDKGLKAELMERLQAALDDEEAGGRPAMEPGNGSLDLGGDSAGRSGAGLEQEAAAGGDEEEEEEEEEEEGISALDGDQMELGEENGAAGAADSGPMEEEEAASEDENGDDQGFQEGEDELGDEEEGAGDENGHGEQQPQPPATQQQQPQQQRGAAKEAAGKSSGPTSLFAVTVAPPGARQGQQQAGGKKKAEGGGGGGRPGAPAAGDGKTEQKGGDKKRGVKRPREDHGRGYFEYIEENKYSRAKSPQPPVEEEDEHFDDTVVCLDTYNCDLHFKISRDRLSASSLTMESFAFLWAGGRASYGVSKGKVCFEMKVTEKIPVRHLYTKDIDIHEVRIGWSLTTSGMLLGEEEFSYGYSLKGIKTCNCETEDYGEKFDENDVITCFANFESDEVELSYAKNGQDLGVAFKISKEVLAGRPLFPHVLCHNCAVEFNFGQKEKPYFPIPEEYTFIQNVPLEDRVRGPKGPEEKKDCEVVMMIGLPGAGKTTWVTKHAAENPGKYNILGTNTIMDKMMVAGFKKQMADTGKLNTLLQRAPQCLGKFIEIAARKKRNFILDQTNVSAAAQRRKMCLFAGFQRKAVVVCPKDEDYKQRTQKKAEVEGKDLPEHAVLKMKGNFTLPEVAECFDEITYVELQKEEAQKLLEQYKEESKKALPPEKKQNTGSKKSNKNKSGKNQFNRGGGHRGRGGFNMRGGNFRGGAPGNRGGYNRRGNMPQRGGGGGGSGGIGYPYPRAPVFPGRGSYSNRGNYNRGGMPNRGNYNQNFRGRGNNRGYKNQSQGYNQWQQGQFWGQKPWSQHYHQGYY

[6] = target: Protein disulfide-isomerase A6 (UniProt Q15084); experiment: cross-link between two proteins; cross-linking mass spectrometry
Chain of Protein disulfide-isomerase A6 (Q15084 whole entry): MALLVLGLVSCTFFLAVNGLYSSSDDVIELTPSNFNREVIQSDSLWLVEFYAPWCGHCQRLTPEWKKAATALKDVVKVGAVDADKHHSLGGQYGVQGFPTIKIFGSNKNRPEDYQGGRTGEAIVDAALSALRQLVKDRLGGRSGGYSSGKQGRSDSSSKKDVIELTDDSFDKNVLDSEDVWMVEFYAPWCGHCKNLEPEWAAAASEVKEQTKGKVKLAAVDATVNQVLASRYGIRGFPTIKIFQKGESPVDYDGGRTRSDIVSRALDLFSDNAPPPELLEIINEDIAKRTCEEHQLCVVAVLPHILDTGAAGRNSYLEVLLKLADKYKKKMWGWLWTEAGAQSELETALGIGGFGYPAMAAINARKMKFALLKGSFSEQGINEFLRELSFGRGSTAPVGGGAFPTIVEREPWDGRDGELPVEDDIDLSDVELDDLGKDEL

[7] = target: Voltage-gated monoatomic cation channel TMEM109 (UniProt Q9BVC6); experiment: as above
Chain of Voltage-gated monoatomic cation channel TMEM109 (Q9BVC6 whole entry): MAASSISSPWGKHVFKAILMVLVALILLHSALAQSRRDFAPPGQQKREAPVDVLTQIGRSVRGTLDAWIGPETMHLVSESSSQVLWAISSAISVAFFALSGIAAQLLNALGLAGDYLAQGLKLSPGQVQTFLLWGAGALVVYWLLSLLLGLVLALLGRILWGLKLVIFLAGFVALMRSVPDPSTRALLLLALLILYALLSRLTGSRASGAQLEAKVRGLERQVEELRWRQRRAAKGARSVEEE

[8] = target: CD44 antigen (UniProt P16070); experiment: cross-link between two proteins; affinity purification or IP with mass spectrometry; cross-linking mass spectrometry

Chain of Protein disulfide-isomerase, P07237 (P07237 whole entry): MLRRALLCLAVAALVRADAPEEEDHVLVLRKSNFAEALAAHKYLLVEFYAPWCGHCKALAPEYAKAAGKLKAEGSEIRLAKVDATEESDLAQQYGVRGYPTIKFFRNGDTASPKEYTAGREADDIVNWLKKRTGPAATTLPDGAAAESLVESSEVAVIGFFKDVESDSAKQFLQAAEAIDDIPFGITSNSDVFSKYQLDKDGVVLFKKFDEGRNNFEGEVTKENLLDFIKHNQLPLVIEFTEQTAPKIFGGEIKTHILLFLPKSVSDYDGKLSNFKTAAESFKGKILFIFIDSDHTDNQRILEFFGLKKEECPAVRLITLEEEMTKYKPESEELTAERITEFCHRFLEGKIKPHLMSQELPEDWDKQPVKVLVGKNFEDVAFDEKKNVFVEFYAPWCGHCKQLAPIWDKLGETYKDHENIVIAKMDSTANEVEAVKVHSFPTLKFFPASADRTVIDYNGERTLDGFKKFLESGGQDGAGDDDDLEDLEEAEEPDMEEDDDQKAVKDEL
Chain of Glyceraldehyde-3-phosphate dehydrogenase, P04406 (P04406 whole entry): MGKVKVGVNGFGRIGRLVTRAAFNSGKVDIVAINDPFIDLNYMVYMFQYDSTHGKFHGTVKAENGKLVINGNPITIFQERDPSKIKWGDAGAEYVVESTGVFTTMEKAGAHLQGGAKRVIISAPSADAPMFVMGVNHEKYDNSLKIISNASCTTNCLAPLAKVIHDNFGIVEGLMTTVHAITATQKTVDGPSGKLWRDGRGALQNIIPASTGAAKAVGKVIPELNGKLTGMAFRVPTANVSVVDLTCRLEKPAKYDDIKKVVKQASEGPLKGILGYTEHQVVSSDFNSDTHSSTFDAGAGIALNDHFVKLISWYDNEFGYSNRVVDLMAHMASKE
Chain of Alpha-enolase (P06733 whole entry): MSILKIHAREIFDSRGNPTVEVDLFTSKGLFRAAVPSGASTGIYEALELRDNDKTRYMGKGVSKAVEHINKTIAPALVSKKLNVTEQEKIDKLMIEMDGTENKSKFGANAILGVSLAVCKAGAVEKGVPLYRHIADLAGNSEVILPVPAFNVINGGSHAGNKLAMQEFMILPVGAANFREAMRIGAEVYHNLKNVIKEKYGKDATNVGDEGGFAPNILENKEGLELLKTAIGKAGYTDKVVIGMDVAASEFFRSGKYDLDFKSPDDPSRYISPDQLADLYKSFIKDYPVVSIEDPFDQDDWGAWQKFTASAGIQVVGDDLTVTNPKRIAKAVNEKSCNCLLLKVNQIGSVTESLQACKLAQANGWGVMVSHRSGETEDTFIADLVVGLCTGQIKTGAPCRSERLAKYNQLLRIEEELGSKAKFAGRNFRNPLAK

Substance: High mobility group protein B1, P09429
- listed as a hit [1]: yes
- listed as a hit [2]: yes

Substance: Glyceraldehyde-3-phosphate dehydrogenase, P04406
- listed as a hit [3]: yes

Substance: Tubulin beta chain, P07437
- listed as a hit [4]: yes

Substance: Heterogeneous nuclear ribonucleoprotein A1, P09651
- listed as a hit [5]: yes

Substance: Protein disulfide-isomerase, P07237
- listed as a hit [6]: yes

Substance: Transmembrane protein 43, Q9BTV4
- listed as a hit [7]: yes

Substance: Annexin A6, P08133
- listed as a hit [8]: yes
